# Reference: PubChem BioAssay AID1159580 (chemical genetic matrix, 2015)
# The whole screen tested about 5,500 compounds, of which about 2,000 (36%) were called active. Roughly 18% stayed inconclusive and do not appear here. The list shows a part of the results. Unmarked numbers belong to inactive results. No stated cut-off is given here; in the data, active means normalized growth mostly below about 0.91 (no sharp cut-off); inconclusive means no clear call, values can overlap the other calls; inactive means mostly above about 0.92.
# Experiment: chemical genetic growth profiling, strain panel (AID 1159580);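 further: tested at 20 µM; growth read once vehicle control cultures reached saturation at 30 °C; 1 = growth at the plate median or of vehicle wells; lower values mean less growth of the strain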
# Conditions: growth OD
# [1] = S. cerevisiae deletion strains, locus YDL101C, strain DUN1, hits give low values
# [2] = S. cerevisiae deletion strains, locus YHR030C, strain SLT2, hits give low values
compound,measurement,setting,value
COC(=O)c1ccc(Cl)cc1N(Cc1ccccc1)S(C)(=O)=O,normalized growth,"S. cerevisiae deletion strains, locus YAL013W, strain DEP1, hits give low values",1.01
same,normalized growth,"S. cerevisiae deletion strains, locus YBR229C, strain ROT2, hits give low values",1.02
same,normalized growth,[1],0.998
same,normalized growth,"S. cerevisiae deletion strains, locus YDL134C, strain PPH21, hits give low values",1
same,normalized growth,"S. cerevisiae deletion strains, locus YDR150W, strain NUM1, hits give low values",0.934
same,normalized growth,"S. cerevisiae deletion strains, locus YEL061C, strain CIN8, hits give low values",1
same,normalized growth,"S. cerevisiae deletion strains, locus YGR078C, strain PAC10, hits give low values",0.992
same,normalized growth,"S. cerevisiae deletion strains, locus YGR229C, strain SMI1, hits give low values",0.999
same,normalized growth,[2],1.11
same,normalized growth,"S. cerevisiae deletion strains, locus YHR087W, strain rtc3, hits give low values",1
same,normalized growth,"S. cerevisiae deletion strains, locus YJL187C, strain SWE1, hits give low values",1
same,normalized growth,"S. cerevisiae deletion strains, locus YJR075W, strain HOC1, hits give low values",0.968
same,normalized growth,"S. cerevisiae deletion strains, locus YLR039C, strain RIC1, hits give low values",1.03
same,normalized growth,"S. cerevisiae deletion strains, locus YLR058C, strain SHM2 (second series), hits give low values",1.01
same,normalized growth,"S. cerevisiae deletion strains, locus YLR085C, strain ARP6, hits give low values",1.05
same,normalized growth,"S. cerevisiae deletion strains, locus YLR262C, strain YPT6, hits give low values",1
same,normalized growth,"S. cerevisiae deletion strains, locus YML094W, strain GIM5, hits give low values",1.02
same,normalized growth,"S. cerevisiae deletion strains, locus YMR219W, strain ESC1, hits give low values",1
same,normalized growth,"S. cerevisiae deletion strains, locus YMR263W, strain SAP30, hits give low values",0.929
same,normalized growth,"S. cerevisiae deletion strains, locus YNL128W, strain TEP1, hits give low values",1.02
same,normalized growth,"S. cerevisiae deletion strains, locus YNL153C, strain GIM3, hits give low values",1
same,normalized growth,"S. cerevisiae deletion strains, locus YNL298W, strain CLA4 (second series), hits give low values",1.04
same,normalized growth,"S. cerevisiae deletion strains, locus YNL322C, strain KRE1, hits give low values",0.985
same,normalized growth,"S. cerevisiae deletion strains, locus YNR030W, strain Alg12, hits give low values",1.02
same,normalized growth,"S. cerevisiae deletion strains, locus YOL006C, strain TOP1, hits give low values",1.14
same,normalized growth,"S. cerevisiae deletion strains, locus YPL055C, strain LGE1, hits give low values",0.923
same,normalized growth,"S. cerevisiae deletion strains, locus YPL241C, strain CIN2, hits give low values",1.03
same,normalized growth,"S. cerevisiae deletion strains, locus YPR135W, strain CTF4, hits give low values",1.17
same,normalized growth,"S. cerevisiae strains, strain wild type, hits give low values",1.03
CN(C(=O)N(C)c1ccc(Cl)cc1C(=O)c1ccccc1Cl)c1ccc(Cl)cc1C(=O)c1ccccc1Cl,normalized growth,"S. cerevisiae deletion strains, locus YAR019C, strain CDC15, hits give low values",0.84 (active)
same,normalized growth,"S. cerevisiae deletion strains, locus YBL105C, strain PKC1, hits give low values",0.85 (active)
same,normalized growth,"S. cerevisiae deletion strains, locus YBR135W, strain CKS1, hits give low values",0.85 (active)
same,normalized growth,"S. cerevisiae deletion strains, locus YBR136W, strain MEC1, hits give low values",0.832 (active)
same,normalized growth,"S. cerevisiae deletion strains, locus YBR160W, strain CDC28, hits give low values",0.853 (active)
same,normalized growth,"S. cerevisiae deletion strains, locus YDL017W, strain CDC7, hits give low values",0.851 (active)
same,normalized growth,"S. cerevisiae deletion strains, locus YDL028C, strain MPS1, hits give low values",0.835 (active)
same,normalized growth,[1],0.847 (active)
same,normalized growth,"S. cerevisiae deletion strains, locus YDL108W, strain KIN28, hits give low values",0.831 (active)
same,normalized growth,"S. cerevisiae deletion strains, locus YDL132W, strain cdc53, hits give low values",0.853 (active)
same,normalized growth,"S. cerevisiae deletion strains, locus YDL214C, strain PRR2, hits give low values",0.471 (active)
same,normalized growth,"S. cerevisiae deletion strains, locus YDR052C, strain DBF4, hits give low values",0.855 (active)
same,normalized growth,"S. cerevisiae deletion strains, locus YDR054C, strain cdc34, hits give low values",0.805 (active)
same,normalized growth,"S. cerevisiae deletion strains, locus YDR226W, strain ADK1, hits give low values",0.86 (active)
same,normalized growth,"S. cerevisiae deletion strains, locus YDR477W, strain SNF1, hits give low values",0.467 (active)
same,normalized growth,"S. cerevisiae deletion strains, locus YER123W, strain YCK3, hits give low values",0.388 (active)
same,normalized growth,"S. cerevisiae deletion strains, locus YER133W, strain GLC7, hits give low values",0.447 (active)
same,normalized growth,"S. cerevisiae deletion strains, locus YFL009W, strain cdc4, hits give low values",0.848 (active)
same,normalized growth,"S. cerevisiae deletion strains, locus YFL029C, strain CAK1, hits give low values",0.828 (active)
same,normalized growth,"S. cerevisiae deletion strains, locus YFR003C, strain YPI1, hits give low values",0.85 (active)
same,normalized growth,"S. cerevisiae deletion strains, locus YFR019W, strain FAB1, hits give low values",0.577 (active)
same,normalized growth,"S. cerevisiae deletion strains, locus YFR028C, strain CDC14, hits give low values",0.841 (active)
same,normalized growth,"S. cerevisiae deletion strains, locus YGR040W, strain KSS1, hits give low values",0.462 (active)
same,normalized growth,"S. cerevisiae deletion strains, locus YGR052W, strain FMP48, hits give low values",0.46 (active)
same,normalized growth,"S. cerevisiae deletion strains, locus YGR092W, strain DBF2, hits give low values",0.242 (active)
same,normalized growth,[2],0.49 (active)
same,normalized growth,"S. cerevisiae deletion strains, locus YHR079C, strain IRE1, hits give low values",0.463 (active)
same,normalized growth,"S. cerevisiae deletion strains, locus YHR082C, strain KSP1, hits give low values",0.492 (active)
same,normalized growth,"S. cerevisiae deletion strains, locus YHR205W, strain SCH9, hits give low values",0.716
same,normalized growth,"S. cerevisiae deletion strains, locus YIL147C, strain SLN1, hits give low values",0.826 (active)
same,normalized growth,"S. cerevisiae deletion strains, locus YJL095W, strain BCK1, hits give low values",0.417 (active)
same,normalized growth,"S. cerevisiae deletion strains, locus YJL128C, strain PBS2, hits give low values",0.867
same,normalized growth,"S. cerevisiae deletion strains, locus YJL157C, strain FAR1, hits give low values",0.51 (active)
same,normalized growth,"S. cerevisiae deletion strains, locus YJR016C, strain ILV3, hits give low values",0.883 (active)
same,normalized growth,"S. cerevisiae deletion strains, locus YJR066W, strain TOR1 (second series), hits give low values",0.518 (active)
same,normalized growth,"S. cerevisiae deletion strains, locus YJR066W, strain TOR1, hits give low values",0.381 (active)
same,normalized growth,"S. cerevisiae deletion strains, locus YKL048C, strain ELM1, hits give low values",0.605 (active)
same,normalized growth,"S. cerevisiae deletion strains, locus YKL067W, strain YNK1, hits give low values",0.525 (active)
same,normalized growth,"S. cerevisiae deletion strains, locus YKL101W, strain HSL1, hits give low values",0.524 (active)
same,normalized growth,"S. cerevisiae deletion strains, locus YKL193C, strain SDS22, hits give low values",0.832 (active)
same,normalized growth,"S. cerevisiae deletion strains, locus YKL203C, strain TOR2, hits give low values",0.457 (active)
same,normalized growth,"S. cerevisiae deletion strains, locus YLR113W, strain HOG1, hits give low values",0.447 (active)
same,normalized growth,"S. cerevisiae deletion strains, locus YLR133W, strain CKI1, hits give low values",0.582 (active)
same,normalized growth,"S. cerevisiae deletion strains, locus YLR403W, strain SFP1, hits give low values",0.592 (active)
same,normalized growth,"S. cerevisiae deletion strains, locus YML070W, strain DAK1, hits give low values",0.446 (active)
same,normalized growth,"S. cerevisiae deletion strains, locus YMR001C, strain CDC5, hits give low values",0.838 (active)
same,normalized growth,"S. cerevisiae deletion strains, locus YMR205C, strain PFK2 (second series), hits give low values",0.549 (active)
same,normalized growth,"S. cerevisiae deletion strains, locus YMR277W, strain FCP1, hits give low values",0.825 (active)
same,normalized growth,"S. cerevisiae deletion strains, locus YNL006W, strain LST8, hits give low values",0.855 (active)
same,normalized growth,"S. cerevisiae deletion strains, locus YNL020C, strain ARK1, hits give low values",0.527 (active)
same,normalized growth,"S. cerevisiae deletion strains, locus YNL161W, strain CBK1, hits give low values",0.852 (active)
same,normalized growth,"S. cerevisiae deletion strains, locus YNL183C, strain NPR1, hits give low values",0.412 (active)
same,normalized growth,"S. cerevisiae deletion strains, locus YNL207W, strain RIO2, hits give low values",0.825 (active)
same,normalized growth,"S. cerevisiae deletion strains, locus YNL222W, strain SSU72, hits give low values",0.846 (active)
same,normalized growth,"S. cerevisiae deletion strains, locus YNL307C, strain MCK1 (second series), hits give low values",0.412 (active)
same,normalized growth,"S. cerevisiae deletion strains, locus YOL078W, strain AVO1, hits give low values",0.845 (active)
same,normalized growth,"S. cerevisiae deletion strains, locus YOL136C, strain PFK27, hits give low values",0.51 (active)
same,normalized growth,"S. cerevisiae deletion strains, locus YOR061W, strain CKA2, hits give low values",0.477 (active)
same,normalized growth,"S. cerevisiae deletion strains, locus YOR119C, strain RIO1, hits give low values",0.483 (active)
same,normalized growth,"S. cerevisiae deletion strains, locus YOR231W, strain MKK1, hits give low values",0.455 (active)
same,normalized growth,"S. cerevisiae deletion strains, locus YOR329C, strain SCD5, hits give low values",0.846 (active)
same,normalized growth,"S. cerevisiae deletion strains, locus YPL031C, strain PHO85, hits give low values",0.441 (active)
same,normalized growth,"S. cerevisiae deletion strains, locus YPL153C, strain RAD53, hits give low values",0.369 (active)
same,normalized growth,"S. cerevisiae deletion strains, locus YPL204W, strain HRR25, hits give low values",0.487 (active)
same,normalized growth,"S. cerevisiae deletion strains, locus YPL209C, strain IPL1, hits give low values",0.855 (active)
same,normalized growth,"S. cerevisiae deletion strains, locus YPL256C, strain CLN2, hits give low values",0.508 (active)
same,normalized growth,"S. cerevisiae deletion strains, locus YPR025C, strain CCL1, hits give low values",0.856 (active)
same,normalized growth,"S. cerevisiae deletion strains, locus YPR106W, strain ISR1, hits give low values",0.868 (active)
same,normalized growth,"S. cerevisiae deletion strains, locus YPR111W, strain DBF20, hits give low values",0.874
same,normalized growth,"S. cerevisiae deletion strains, strain NNK1, hits give low values",0.855 (active)
same,normalized growth,"S. cerevisiae deletion strains, strain TSCII, hits give low values",0.818 (active)
